# High-throughput results (PubChem)
# This excerpt belongs to a sample that is enriched for hits.
# Cycloheximide cs: counter-screen hit for Shiga toxin inhibitors, cycloheximide; cell reporter, cycloheximide protein synthesis inhibition counterscreen; max response, %; hit rate 12% among 300,000; in the data active means max response mostly above about 13%, no sharp cut-off; inactive means mostly below about 14%; further: read at 38.3 µM for the half of the compounds with a filed dose; 0% is about no effect
# Tb PYK inh: blocks Trypanosoma brucei pyruvate kinase; Q57TT1; AID 624173; TbPYK enzyme, Kinase-Glo Plus ATP luminescence, 45 min; hit rate 0.12% among 410,000; Potency, µM (series often up to 76.8 µM), inactives show at the top dose activity, negative = inhibition, actives largely listed as inhibitors; further: potency means the concentration at half of the fitted maximal effect; on the % scale 0 is the no-effect control and ±100 the full control effect; nearly all actives have a fitted effect of over 50% in size
#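 Assay buffer: 50 mM TEA pH 7.2, 100 mM KCl, 10 mM MgCl2, 0.05% BSA, 0.01% Tween-20. Pyruvate kinase from T. brucei plus substrate met compound, then ADP (130 uM final). Luminescence was read post 45 min RT.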
# Giardia FBPA inh: inhibitors of Giardia lamblia fructose-1,6-bisphosphate aldolase | purified Giardia FBPA | hit rate 0.71% among 290,000 | A8B2U2 | Potency, µM (top dose mostly 59.6 µM), for inactives: at the top dose activity, negative = inhibition, actives largely listed as inhibitors | AID 2451; further: potency means the concentration at half of the fitted maximal effect; on the % scale 0 is the no-effect control and ±100 the full control effect; nearly all actives have a fitted effect of over 55% in size
# Target sequence (A8B2U2 whole entry, looked up): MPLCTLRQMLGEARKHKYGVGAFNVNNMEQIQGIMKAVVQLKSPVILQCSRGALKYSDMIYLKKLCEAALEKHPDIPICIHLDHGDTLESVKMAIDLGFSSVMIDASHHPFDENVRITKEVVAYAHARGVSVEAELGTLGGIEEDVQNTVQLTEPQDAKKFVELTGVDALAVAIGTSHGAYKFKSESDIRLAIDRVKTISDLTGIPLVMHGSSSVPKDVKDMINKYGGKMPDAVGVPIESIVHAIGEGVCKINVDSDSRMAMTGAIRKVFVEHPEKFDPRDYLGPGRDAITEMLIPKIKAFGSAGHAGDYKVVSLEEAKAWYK
#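 Giardia FBPA (40 nM reagent) was preincubated 10 min at RT with compound (up to 57.5 uM final), then substrate plus GAPDH/TPI/NAD/arsenate coupling system with diaphorase/resazurin was added; resorufin fluorescence (525/598 nm) was read after 20 min.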
# Shiga toxin inh: blocks Shiga toxin action in Vero cells; Vero cells, Shiga toxin protein synthesis inhibition reporter; inhibition, % at 38.7 µM; hit rate 9.2% among 290,000; AID 2315; in the data active means inhibition mostly above about 28%, no sharp cut-off; inactive means mostly below about 43%; further: 0% is about no effect
# RE007 growth inh: less growth of the S. pombe RE007 Vpr strain | S. pombe RE007 Vpr strain, BacTiter-Glo ATP luminescence, 24 h | Potency, µM (series often up to 92.2 µM), for the others: top-dose activity change, negative = less growth, hits mostly inhibitors | AID 651644 | hit rate 0.21% among 360,000; active means well fitted falling curve with a large enough effect; inconclusive means small, poorly fitted or top-dose-only effect; inactive means no such curve, though single readings can be large or run the other way; further: potency means the concentration at half of the fitted maximal effect; on the % scale 0 is the no-effect control and ±100 the full control effect; nearly all actives have a fitted effect of over 50% in size
#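 Fission yeast RE007 carrying one integrated HIV-1 vpr copy, seeded at OD 0.01 in PMG+AL medium with 23 nL pinned compound. Grown 24 h at 30 degrees; viability read by BacTiter-Glo luminescence after 5 min.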
# LmPK inh: LmPK (Leishmania mexicana) enzyme inhibition; purified LmPK, Kinase-Glo ATP luminescence, 1 h; hit rate 0.37% among 290,000; Potency, µM (titrated, usually from 57.5 µM), inactives show at the top dose activity change, negative = inhibition, most hits filed as inhibitors; further: potency means the concentration at half of the fitted maximal effect; on the % scale 0 is the no-effect control and ±100 the full control effect
#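 ATP generated from ADP (0.1 mM) and PEP (0.5 mM) by 0.1 nM LmPK over 1 h at room temperature (pH 7.2 imidazole buffer) was detected by coupled luciferase luminescence. Values were normalized to uninhibited and no-enzyme wells.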
# * = called active by the depositor; u = inconclusive; x = no result given; [ ] = another dose, or the depositor's remark. Unless noted, the call rests on the fitted dose curve; in most records, active means well fitted curve in the direction sought with a large enough effect; inconclusive means small, poorly fitted or top-dose-only effect, or another doubt; inactive means no such curve, though single readings can be large; an effect the other way counts as inactive or inconclusive.
SMILES,Cycloheximide cs,Tb PYK inh,Giardia FBPA inh,Shiga toxin inh,RE007 growth inh,LmPK inh
CCCCC[C@@H](/C=C/C1C(=O)C=C[C@H]1C/C=C\CCCC(=O)O)OC(C)=O (stereo partly specified),x,1%,x,x,-18%,x
COc1ccccc1NC(=O)/C=C\c1ccco1,41*,-20%,0%,68*,-8%,-3%
CC(C)C1N(C(=O)N2CCOCC2)CCN1S(=O)(=O)c1ccccc1 (stereo unspecified),-1,1%,-3%,-4,26%,2%
O=C(NC(=S)Nc1cccc([N+](=O)[O-])c1)c1ccccc1,36*,-7%,u,78*,-12%,-3%
COc1ccc(OC)c(-c2nnc3n2N=C(c2c(OC)cccc2OC)CS3)c1,1,x,3%,-5,x,x
CC(C)CSC1=NSC2=NC(=O)/C(=C\c3coc4ccccc4c3=O)C(=N)N12,27*,-7%,-4%,71*,-1%,4%
CCOc1ccc(NC(=O)Cn2cc(C(=O)c3ccc(OCC)cc3)c(=O)c3cc4c(cc32)OCCO4)cc1,x,-5%,x,x,x,x
COc1ccc(NC(=S)NNC(=O)c2ccco2)c(OC)c1,x,-5%,x,x,18%,x
O=C(NC1CCCCC1)N1CCc2ccccc21,28*,7%,-2%,47*,-8%,-12%
COc1cc(Cl)ccc1OCc1cc(C(=O)NC2CCc3ccccc32)no1 (stereo unspecified),3,-7%,x,14,-9%,7%
Cc1c(C)c2ccc(OCC(=O)Nc3ccccn3)cc2oc1=O,34*,-2%,x,62*,1%,-20%
CCN1/C(=C2\C(=O)N(C)C(=S)N2C)C=Cc2cc(C)ccc21,-2,-25%,-9%,-9,-19%,16µM*
CN(Cc1ccccc1)N=Nc1ccccc1,x,-1%,x,x,12%,x
Cc1ccccc1-c1cnc(C(O)c2ccc(-c3ccccc3)cc2)[nH]1 (stereo unspecified),x,4%,x,x,-10%[18.4 µM],x
Cc1cccc(C)c1-n1nnnc1C1c2ccccc2C(=O)N1C1CC1 (stereo unspecified),x,0%,x,x,-6%,x
CCc1ccc(NC(=O)c2cc(C(C)C)on2)cc1,36*,2%,1%,65*,-23%,-8%
COc1ccc(CCNC(=S)Nc2ccccc2)cc1,15,1%,-17%,3,-3%,8%
Cc1c(/C=N/Nc2nc3ccccc3[nH]2)c2ccccc2n1C,24*,-1%,-21%,76*,-14%,3%
COc1cccc(CNc2ccc3c(c2)ncn3C(C)C)c1OC,44*,-17%,u,162*,1%,-6%
Cc1cccc(-n2c(-c3ccncc3)n[nH]c2=S)c1C,-1,u,-26%,-11,0%,u
CCOC(=O)Cc1csc(N/N=C/c2ccc(C(F)(F)F)cc2)n1,22*,6%,-1%,25,0%,7%
CC1CCN(C(=O)CSCc2ccc(Cl)cc2)CC1,35*,-2%,3%,31,17%,1%
COCCNc1nc(NCc2cc(-c3ccc(OC)cc3)no2)c2sccc2n1,x,0%,x,x,-19%,x
c1ccc(-c2nc(-c3ccc(-c4ccon4)s3)no2)cc1,34*,-4%,0%,61*,5%,-7%
CC1=C(C(=O)Nc2ccccc2)C(c2cccs2)n2nc(SCc3ccccc3)nc2N1 (stereo unspecified),x,-3%,x,x,x,x
SMILES,Cycloheximide cs,Tb PYK inh,Giardia FBPA inh,Shiga toxin inh,RE007 growth inh,LmPK inh
Cc1ccc(CSCc2ccc(C(=O)NCCCN3CCOCC3)o2)cc1,16*,1%,4%,9,1%,-2%
CC1=C(c2ccc(C)cc2)[N+](=O)C(C)(C)N1[O-],19*,3%,-4%,78*,-4%,-20%
CCNC(=S)N/N=C/c1cc(C)n(-c2ccc(Cl)cc2)c1C,21*,-3%,-6%,66,11%,7%
O=C(c1ccc(Br)s1)N1CCc2ccccc2C1,49*,4%,x,152*,5%,-5%
CCCNC(=O)c1cc(C2CCCCN2S(C)(=O)=O)on1 (stereo unspecified),x,5%,x,x,1%,x
O=C(NCc1ccccc1F)c1ccc(S(=O)(=O)N2CCCC2)cc1,x,1%,x,x,5%,x
CCOc1ccccc1NC(=O)/C=C/C(N)=O,12,-16%,-7%,12,-7%,-8%
CC(=O)OCC(=O)c1c[nH]c2ccccc12,13,-3%,-16%,19,0%,-3%
CC1(Cc2ccccc2F)C(=O)Nc2c(Cl)ccc(Cl)c21 (stereo unspecified),x,-1%,x,x,-17%,x
O=C(CSCc1ccc(Br)cc1)NC1CC1,23,5%,0%,27,-17%,3%
O=C(Cn1cnnn1)NC1CCCN(Cc2ccccc2F)C1 (stereo unspecified),1,-1%,-3%,-5,3%,0%
Cc1nc(-c2ccccn2)sc1C(=O)Nc1ccc(F)cc1,19*,-3%,-2%,5,2%,5%
Cc1csc(NC(=O)c2sccc2C)n1,59*,-28%,-5%,91*,-27%,14µM*
CC(=O)c1sc2nsc(SCCN3CCCCC3)c2c1N,29*,-14%,-4%,43,-21%,-3%
O=C(N/N=C\c1cccnc1)c1ccc(Cl)cc1Cl,31*,1%,7%,54*,7%,-1%
CCOC(=O)c1ccc(CN(Cc2ccc(F)cc2)S(=O)(=O)c2ccc(F)c(C(=O)Nc3c(C)cccc3C)c2)cc1,x,-2%,x,x,x,x
CC(=O)OC[C@@H]1O[C@@H](O/N=C2/C[C@@H](O)[C@@H](O)[C@@H]3[C@@H]4C(=O)N(C[C@@H]5CCCO5)C(=O)[C@H]4CC[C@@H]23)[C@H](OC(C)=O)[C@H](OC(C)=O)[C@@H]1OC(C)=O,x,x,0%[12.9 µM],x,x,x
O=c1[nH]c(/C=C/c2ccccc2[N+](=O)[O-])nc2ccccc12,9,-6%,5%,-7,-24%,-2%
O=c1cc(COc2ccc(Cl)c(Cl)c2)nc2sccn12,20*,0%,-1%,6,18%,2%
COc1ccc(NC(=O)c2cc(C)no2)cc1,36*,-6%,1%,72*,11%,-2%
O=C(N/N=C1/CCc2ccccc21)C1CC1,33*,2%,-4%,92*,-20%,-4%
CCOc1ccc(NC(=S)Nc2ccc(OC)cc2)cc1,1,-6%,-4%,48,1%,3%
COc1cccc(C(=O)O/N=C(\N)c2ccc([N+](=O)[O-])cc2)c1OC,75*,10%,1%,76*,-3%,0%
CCOC(=O)C(NCc1ccccc1OC)(NC(=O)CC)C(F)(F)F (stereo unspecified),-1,0%,2%,15,37%,0%
CC(C)Oc1ccc(C(=O)Nc2ccc(-c3nc4ccccc4s3)cc2)cc1,x,1%,x,x,x,x
CNC(=S)NNC(=O)c1ccc(C(C)(C)C)cc1,17*,-12%,2%,26,49%,1%
